# Experimental data published in PubChem BioAssay (Tox21).
# Inconclusive results are not listed. Entries that show only a call come without a potency. A number with no mark means an inactive call. Activity calls are given as the source filed them. The call rests on the fitted dose curve.
# Biological target: 5-hydroxytryptamine receptor 2A (Homo sapiens) (UniProt P28223)
# Assay: 5-hydroxytryptamine receptor 2A (HTR2A) small molecule antagonists, cell-based qHTS assay (AID 1963586); further: nearly all actives have a fitted effect of over 45% in size
# Conditions: HTR2A-CHO cells, DOI-induced calcium flux, fluorescence; series mostly up to 61.5 µM
# From the text: National Center for Advancing Translational Sciences [NCATS]
# Division of Preclinical Innovation [DPI]
# U.S. Environmental Protection Agency [EPA]
# National Institutes of Environmental Health Sciences [NIEHS]
# National Toxicology Program [NTP]
# U.S. Food and Drug Administration [FDA]
# The HTR2A receptor is a subtype of the 5-HT2 receptor that belongs to the serotonin receptor family and is a G protein-coupled receptor (GPCR). The HTR2A-CHO cell line stably expressing human 5-hydroxytryptamine receptor 2A (HTR2A) can be used for screening antagonists of interactions between 5-HT2 and its ligands. The HTR2A-CHO calcium flux assay is a homogeneous fluorescence-based assay for detecting the intracellular calcium level using FDSS kinetic plate reader system.
# Tox21 Assay Protocol Summary:
# HTR2A-CHO cells were dispensed at 2000 cells/3uL/well in 1536-well black-clear bottom plates using a Multidrop Dispenser. After the assay plates were incubated at a 37 C/5% CO2 incubator for 18 h, 3 uL of Dye Loading Buffer was transferred to the assay plate by a Flying Reagent Dispenser. The assay plates were incubated at 37 C for 1h. For antagonist mode, 23 nL of compounds dissolved in DMSO, positive controls or DMSO only was transferred to the assay plate by a pin tool. After 5 min incubation at room temperature, 1.5 uL of 4-Iodo-2,5-dimethoxy-alpha-methylbenzeneethanamine hydrochloride (DOI) at 4nM was added to each well. The fluorescence intensity in the plates was measured using FDSS 7000EX kinetic plate reader for 3 min at 1 sec intervals.
# Potency means the concentration at half of the fitted maximal effect.
# Chain of 5-hydroxytryptamine receptor 2A (Homo sapiens) (P28223 whole entry, looked up): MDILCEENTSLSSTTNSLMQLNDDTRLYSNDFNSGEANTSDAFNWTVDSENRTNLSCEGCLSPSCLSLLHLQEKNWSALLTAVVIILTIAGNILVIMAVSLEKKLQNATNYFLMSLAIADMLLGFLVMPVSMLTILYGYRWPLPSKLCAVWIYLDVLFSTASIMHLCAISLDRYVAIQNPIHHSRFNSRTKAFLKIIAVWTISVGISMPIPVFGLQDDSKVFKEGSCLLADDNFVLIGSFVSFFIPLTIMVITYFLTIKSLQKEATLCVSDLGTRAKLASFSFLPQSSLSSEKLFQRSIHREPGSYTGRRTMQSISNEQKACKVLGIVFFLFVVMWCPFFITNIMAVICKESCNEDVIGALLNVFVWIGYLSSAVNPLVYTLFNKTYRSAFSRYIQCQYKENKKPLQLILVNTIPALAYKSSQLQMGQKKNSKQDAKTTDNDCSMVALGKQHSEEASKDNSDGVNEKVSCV
Compound,Potency,"activity, negative = inhibition"
COc1ccc(/C=C/c2cc(OC)cc(=O)o2)cc1,9.64 µM (active),–
CC(C)c1ccc2c(c1)CC[C@H]1[C@](C)(CN)CCC[C@]21C,29.8 µM (active),–
CO[Si](OC)(c1ccccc1)c1ccccc1,inactive,–
C=C/C=C/C=C/CCCCC,–,-10.4% [at 12.7 µM]
C[C@@H](C1=C(CCN(C)C)Cc2ccccc21)c1ccccn1,inactive,–
CCCC(=O)OCC,inactive,–
CCCC(C)C(=O)O (stereo not given),inactive,–
CC(CO)(CO)[N+](=O)[O-],inactive,–
CC(C)Nc1ccc(NC(C)C)c2c1C(=O)c1ccccc1C2=O,inactive,–
C=CCCCCCCC=C,inactive,–
Cc1c2ccccc2c(C)c2c1ccc1ccccc12,inactive,–
CCCCCCC1CCC(=O)O1 (stereo not given),inactive,–
Cn1cnc2c(=O)[nH]c(N)nc21,inactive,–
CC(C)n1nc(-c2cc3cc(O)ccc3[nH]2)c2c(N)ncnc21,inactive,–
C=CCOCC(O)CS(=O)(=O)O (stereo not given),inactive,–
CNCCCC1c2ccccc2C=Cc2ccccc21,7.29 µM (active),–
O=C(O)C1(C(=O)Nc2ccc(Cl)cc2Cl)CC1,33.4 µM (active),–
C[C@H]1[C@@H](c2ccccc2)NC(=O)N1C,inactive,–
CC(C)CC(C)(C)C,inactive,–
CCCCCCOc1ccccc1C(N)=O,inactive,–

Compound,Potency,"activity, negative = inhibition"
CCCCCCCCCCCC(=O)[O][Sn]([CH2]CCC)([CH2]CCC)[O]C(=O)CCCCCCCCCCC,inactive,–
C=C[Si](OCC)(OCC)OCC,inactive,–
C=C(C)[C@@H]1CC=C(C)C(=O)C1,inactive,–
O=C(O)CNC(=O)CNC(=O)CNC(=O)CSC(=O)c1ccccc1,inactive,–
COC(=O)CC(=O)C(C)(C)C,inactive,–
C[C@@H]1C[C@H]2[C@@H]3C[C@H](F)C4=CC(=O)C(Cl)=C[C@]4(C)[C@@]3(F)[C@@H](O)C[C@]2(C)[C@@]1(O)C(=O)CO,inactive,–
CC(C)C(OC(=O)c1ccccc1)C(C)(C)COC(=O)c1ccccc1 (stereo not given),inactive,–
CC1=C(C=O)C(C)(C)CCC1,inactive,–
CCN1CCN(C(=O)N[C@@H](C(=O)N[C@@H]2C(=O)N3C(C(=O)O)=C(CSc4nnnn4C)CS[C@H]23)c2ccc(O)cc2)C(=O)C1=O,inactive,–
CCCCOCCOCCOCCOCCO,inactive,–
C=CCOC(=O)CCC1CCCCC1,inactive,–
O=Cc1ccc(O)c(O)c1O,inactive,–
CCN(CC)c1ccc(C(=C2C=CC(=[N+](CC)CC)C=C2)c2cc(S(=O)(=O)O)ccc2S(=O)(=O)[O-])cc1,inactive,–
COC(=O)c1cc(Cl)ccc1[N+](=O)[O-],inactive,–
O=C(O)[C@@H]1CSCN1,inactive,–
Cc1ccc(O)c(C(=O)c2ccccc2)c1,inactive,–
C=C1CC[C@H]2C[C@@H]1C2(C)C,inactive,–
CCCCOC(=O)c1ccccc1C(=O)OCC(CC)CCCC (stereo not given),inactive,–
CCOc1ccc2nc(S(N)(=O)=O)sc2c1,inactive,–
CCCCCCCCCCO[C@@H]1O[C@H](CO)[C@@H](O)[C@H](O)[C@H]1O,inactive,–
